The target of test [1] is Sodium channel protein type 1 subunit alpha (Rattus norvegicus) (UniProt P04774). As to the kind of experiment: NVS_IC_rNaCh_site2: NovaScreen (NVS) Ion Channel Assay for rat Sodium Channel, Site 2 (NaCh) (AID 2283322).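 Note: hit means loss of radioligand binding signal relative to DMSO so AC50 marks displacement.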 In short, it runs like this:
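Membranes: rat forebrain. Format: competitive radioligand displacement, filter separation, scintillation readout, 1 h exposure. Primary screen in duplicate at 25 uM; actives retested in concentration series.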

Test [2] addresses rat Vasopressin 1 Receptor (V1), Avpr1a (gene 25107) (UniProt P30560). Description: NVS_GPCR_rV1: NovaScreen (NVS) G Protein-Coupled Receptor Assay for rat Vasopressin 1 Receptor (V1) (AID 2283316). On the procedure: NVS_GPCR_rV1 is a biochemical, single-readout assay that uses extracted gene-proteins from Rat liver membranes in a tissue-based cell-free assay. Measurements were taken 1.5 hours after chemical dosing in a 48-well plate.NVS_GPCR_rV1 is one of one assay component(s) measured or calculated from the NVS_GPCR_rV1 assay. It is designed to make measurements of radioligand binding, a form of binding reporter, as detected with scintillation counting signals by Filter-based radiodetection technology.Data from the assay component NVS_GPCR_rV1 was analyzed into 1 assay endpoint. This assay endpoint, NVS_GPCR_rV1, was analyzed in the positive analysis fitting direction relative to DMSO as the negative control and baseline of activity. […] Furthermore, this assay endpoint can be referred to as a primary readout, because the performed assay has only produced 1 assay endpoint. […]
Binding assays used specific radioligands (tritiated, iodinated) with non-radioactive competitive displacement ligands in agonist or antagonist protocols (as indicated) and various reference compounds and inhibitors to titrate specific binding to receptors and transporters. Most enzyme assays (CYPs, kinases, phosphatases, proteases, HDACs) used recombinant protein and specific substrates (fluorescence mostly, some colorimetric and radioactive) and inhibitors, followed by a biochemical separation of substrate and product. […]

For test [3], the target named is rat Adrenergic Receptor, Alpha 2 (Adra2), Non-selective Binding, Adra2a (gene 25083) (UniProt P22909). Description: NVS_GPCR_rAdra2_NonSelective: NovaScreen (NVS) G Protein-Coupled Receptor Assay for rat Adrenergic Receptor, Alpha 2 (Adra2), Non-selective Binding (AID 2283299). In short, it runs like this: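 Rat cortical membranes, radioligand competitive displacement read by filter-based scintillation counting 1.25 hours after dosing. Primary screen in duplicate at 25 uM; actives followed up in concentration series.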

Test [4] deals with mouse Cholecystokinin, CCK2 Receptor (CCKB), Cckbr (gene 12426) (UniProt P56481). Description: NVS_GPCR_mCKKBCentral: NovaScreen (NVS) G Protein-Coupled Receptor Assay for mouse Cholecystokinin, CCK2 Receptor (CCKB) (AID 2283293). In short, it runs like this: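 Radioligand displacement binding on mouse forebrain membranes, 2 h exposure, filter-based scintillation counting. Primary screen in duplicate at 25 uM; actives (e.g. ≥30% inhibition) retested in concentration-response up to 50 uM; loss of binding signal relative to DMSO.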

Test [5] deals with rat Somatostatin Receptor (SST), Sstr1 (gene 25033) (UniProt P28646). As to the kind of experiment: NVS_GPCR_rSST: NovaScreen (NVS) G Protein-Coupled Receptor Assay for rat Somatostatin Receptor (SST) (AID 2283314). In short, it runs like this: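 Rat forebrain membranes; radioligand displacement read by filter-based scintillation counting 1 h after dosing. Primary screen in duplicate at 25 uM. Actives (e.g., 30% inhibition) were rerun as concentration-response to 50 uM max and fitted against DMSO.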

In test [6] the target is guinea pig Serotonin, 5-Hydroxytryptamine Receptor 4 (5HT4), HTR4 (gene 100135548) (UniProt O70528). Description: NVS_GPCR_g5HT4: NovaScreen (NVS) G Protein-Coupled Receptor Assay for guinea pig Serotonin, 5-Hydroxytryptamine Receptor 4 (5HT4) (AID 2283294). In short, it runs like this:
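Guinea pig striatal membranes; radioligand competitive displacement, filtration and scintillation counting after 1 h. Primary screen in duplicate at 25 uM; actives then tested in concentration series; loss of binding signal fitted relative to DMSO.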

In test [7] the test system is rat Adrenergic, Alpha 1B Receptor (Adra1B), gene 24173. As to the kind of experiment: NVS_GPCR_rAdra1B: NovaScreen (NVS) G Protein-Coupled Receptor Assay for rat Adrenergic, Alpha 1B Receptor (Adra1B) (AID 2283297). In short, it runs like this: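 Rat liver membranes, radioligand displacement with filter-based scintillation detection, 1 h incubation. Primary screen in duplicate at 25 uM; actives retested in concentration series; activity relative to DMSO.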

For test [8], the target named is rat Histamine Receptor (H3), Hrh3 (gene 85268) (UniProt Q9QYN8). As to the kind of experiment: NVS_GPCR_rH3: NovaScreen (NVS) G Protein-Coupled Receptor Assay for rat Histamine Receptor (H3) (AID 2283303). In short, it runs like this: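 Rat forebrain membranes incubated 1 h with compound; radioligand displacement measured by filter-based scintillation counting. Single-concentration duplicates at 25 µM, then concentration-response up to 50 µM, relative to DMSO.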

A further test addresses Adra2b (gene 24174) (UniProt P19328). As to the kind of experiment: NVS_GPCR_rmAdra2B: NovaScreen (NVS) G Protein-Coupled Receptor Assay for hybird cells Adrenergic, Alpha 2B Receptor (Adra2B) (AID 2283306). In short, it runs like this:
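Radioligand filter-binding assay on membrane proteins from neuroglioma/blastoma hybrid cells (rodent), 1 h after dosing; scintillation counting, loss of signal vs DMSO. Primary screen in duplicate at 25 uM, actives then run in concentration series.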

Test [9] in a line: NVS_IC_rCaDHPRCh_L: NovaScreen (NVS) Ion Channel Assay for rat Calcium Channel, Type L, Dihydropyridine Site (CaDHPRCh_L) (AID 2283320). In short, it runs like this: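 Radioligand binding to dihydropyridine site on rat cortical membranes, filter-based scintillation counting, 1 h after dosing. Screened in duplicate at 25 uM; actives rerun in concentration-response up to 50 uM. Loss of signal versus DMSO baseline.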

By AC50 is commonly meant the concentration giving half of the maximal activity seen.

Values joined by “and” are separate entries in the source; they are usually repeats but may differ in a detail not shown here. Identical values can stand only once. Results filed as inconclusive are left out. Active and inactive are the calls of the source. Rule for the calls: active = hit-call score of the fitted dose curve at least 0.9, where 1 is the maximum; inconclusive = response in the unintended direction; inactive = score below 0.9.

Sequence of rat Adrenergic Receptor, Alpha 2 (Adra2), Non-selective Binding, Adra2a (gene 25083) (P22909 whole entry, looked up): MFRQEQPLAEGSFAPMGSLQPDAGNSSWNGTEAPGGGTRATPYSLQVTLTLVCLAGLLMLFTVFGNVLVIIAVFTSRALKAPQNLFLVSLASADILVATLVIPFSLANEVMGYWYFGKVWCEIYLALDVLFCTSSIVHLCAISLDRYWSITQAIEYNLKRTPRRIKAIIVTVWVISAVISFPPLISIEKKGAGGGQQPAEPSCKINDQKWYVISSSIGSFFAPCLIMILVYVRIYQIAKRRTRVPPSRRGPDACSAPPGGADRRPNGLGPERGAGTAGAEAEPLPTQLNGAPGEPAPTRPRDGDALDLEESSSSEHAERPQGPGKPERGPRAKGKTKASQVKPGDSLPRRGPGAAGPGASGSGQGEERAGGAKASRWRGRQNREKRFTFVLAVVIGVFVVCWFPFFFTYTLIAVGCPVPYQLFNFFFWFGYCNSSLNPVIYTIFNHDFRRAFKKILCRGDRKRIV
Sequence of rat Histamine Receptor (H3), Hrh3 (gene 85268) (Q9QYN8 whole entry, looked up): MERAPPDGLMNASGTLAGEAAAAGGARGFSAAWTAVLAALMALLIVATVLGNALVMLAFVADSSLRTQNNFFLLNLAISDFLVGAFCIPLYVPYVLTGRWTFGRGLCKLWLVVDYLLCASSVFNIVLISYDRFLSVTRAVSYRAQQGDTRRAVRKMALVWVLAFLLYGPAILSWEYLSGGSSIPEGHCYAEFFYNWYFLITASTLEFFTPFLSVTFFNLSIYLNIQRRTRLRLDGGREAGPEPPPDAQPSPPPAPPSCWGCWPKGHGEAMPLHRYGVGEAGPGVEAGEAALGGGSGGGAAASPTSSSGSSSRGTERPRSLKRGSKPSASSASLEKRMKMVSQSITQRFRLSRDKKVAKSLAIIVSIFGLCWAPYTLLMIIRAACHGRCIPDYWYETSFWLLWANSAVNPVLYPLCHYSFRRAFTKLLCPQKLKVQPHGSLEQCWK
Sequence of rat Vasopressin 1 Receptor (V1), Avpr1a (gene 25107) (P30560 whole entry, looked up): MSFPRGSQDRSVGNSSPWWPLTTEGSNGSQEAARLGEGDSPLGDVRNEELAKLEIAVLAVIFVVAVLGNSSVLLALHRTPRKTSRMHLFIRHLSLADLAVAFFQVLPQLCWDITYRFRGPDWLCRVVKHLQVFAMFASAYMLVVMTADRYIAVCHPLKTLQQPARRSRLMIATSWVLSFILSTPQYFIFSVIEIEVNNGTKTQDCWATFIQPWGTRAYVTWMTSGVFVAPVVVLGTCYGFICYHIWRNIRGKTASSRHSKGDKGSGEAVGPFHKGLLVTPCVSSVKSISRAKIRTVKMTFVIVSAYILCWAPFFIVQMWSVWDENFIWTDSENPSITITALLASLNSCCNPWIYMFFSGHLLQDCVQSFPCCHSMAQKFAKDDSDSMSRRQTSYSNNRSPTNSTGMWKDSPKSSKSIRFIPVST
Sequence of guinea pig Serotonin, 5-Hydroxytryptamine Receptor 4 (5HT4), HTR4 (gene 100135548) (O70528 whole entry, looked up): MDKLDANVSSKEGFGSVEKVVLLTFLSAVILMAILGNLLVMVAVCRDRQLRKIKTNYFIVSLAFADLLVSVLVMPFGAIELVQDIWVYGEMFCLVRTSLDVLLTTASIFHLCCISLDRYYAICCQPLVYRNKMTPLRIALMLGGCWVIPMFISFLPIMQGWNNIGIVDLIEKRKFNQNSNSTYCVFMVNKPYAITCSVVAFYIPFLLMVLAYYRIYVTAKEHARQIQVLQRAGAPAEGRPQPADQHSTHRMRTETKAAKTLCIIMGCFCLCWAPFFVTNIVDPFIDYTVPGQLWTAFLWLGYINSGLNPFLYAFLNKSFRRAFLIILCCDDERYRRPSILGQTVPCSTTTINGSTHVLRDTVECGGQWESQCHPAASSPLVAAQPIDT
Sequence of Adra2b (gene 24174) (P19328 whole entry, looked up): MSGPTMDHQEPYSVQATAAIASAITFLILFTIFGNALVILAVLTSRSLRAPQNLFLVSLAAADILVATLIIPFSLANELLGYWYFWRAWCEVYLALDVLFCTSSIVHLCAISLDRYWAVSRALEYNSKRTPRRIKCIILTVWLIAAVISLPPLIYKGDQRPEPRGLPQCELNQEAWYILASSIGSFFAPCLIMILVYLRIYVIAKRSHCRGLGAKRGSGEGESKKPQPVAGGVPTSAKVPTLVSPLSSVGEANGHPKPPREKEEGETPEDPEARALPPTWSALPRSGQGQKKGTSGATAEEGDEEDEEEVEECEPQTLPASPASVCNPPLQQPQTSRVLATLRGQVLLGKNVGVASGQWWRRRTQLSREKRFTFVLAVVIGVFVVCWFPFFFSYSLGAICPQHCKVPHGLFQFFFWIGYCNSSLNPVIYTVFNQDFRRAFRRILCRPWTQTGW
Sequence of mouse Cholecystokinin, CCK2 Receptor (CCKB), Cckbr (gene 12426) (P56481 whole entry, looked up): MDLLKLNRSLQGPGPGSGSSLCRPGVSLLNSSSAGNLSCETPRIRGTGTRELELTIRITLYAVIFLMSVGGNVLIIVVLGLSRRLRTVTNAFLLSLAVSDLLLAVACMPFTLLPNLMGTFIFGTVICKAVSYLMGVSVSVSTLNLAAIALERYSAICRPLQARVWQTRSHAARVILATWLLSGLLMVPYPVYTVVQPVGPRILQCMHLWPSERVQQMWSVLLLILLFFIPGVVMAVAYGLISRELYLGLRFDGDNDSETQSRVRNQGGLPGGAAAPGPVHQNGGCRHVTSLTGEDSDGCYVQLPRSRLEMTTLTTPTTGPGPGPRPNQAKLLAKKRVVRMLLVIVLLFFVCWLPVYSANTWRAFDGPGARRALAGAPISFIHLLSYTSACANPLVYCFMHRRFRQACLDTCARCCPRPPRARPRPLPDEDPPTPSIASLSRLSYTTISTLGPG
Sequence of rat Somatostatin Receptor (SST), Sstr1 (gene 25033) (P28646 whole entry, looked up): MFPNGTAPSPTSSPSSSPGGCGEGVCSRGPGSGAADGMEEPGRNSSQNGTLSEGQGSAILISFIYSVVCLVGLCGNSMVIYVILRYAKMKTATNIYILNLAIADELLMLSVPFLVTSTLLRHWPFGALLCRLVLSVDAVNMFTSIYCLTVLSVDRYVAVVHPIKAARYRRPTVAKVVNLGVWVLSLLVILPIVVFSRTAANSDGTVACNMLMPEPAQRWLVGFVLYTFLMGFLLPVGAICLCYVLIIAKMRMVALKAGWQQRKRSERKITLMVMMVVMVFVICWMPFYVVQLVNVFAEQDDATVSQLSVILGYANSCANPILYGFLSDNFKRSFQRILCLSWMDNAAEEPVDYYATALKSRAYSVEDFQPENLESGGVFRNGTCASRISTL

With `CCc1cccc(CC)c1N(COC)C(=O)CS(=O)(=O)O`, the call in test [1] was inactive.

Turning to `CS(=O)(=O)c1ccc([C@@H](CC2CCCC2)C(=O)Nc2cnccn2)cc1Cl`, in test [2], the result was inactive.

For the compound `CN(C)c1ccc(C(=C2C=CC(=[N+](C)C)C=C2)c2ccccc2)cc1`, the AC50 was 8.31 µM (active) and 7.55 µM (active) in test [3]; 860 nM (active) and 5.04 µM (active) in test [1].

Consider `CCCCCCCCCCCCCCCCCC[N+](C)(C)Cc1ccccc1`, for which the compound was classed as inactive in [1].

Take `CN(Cc1cnc2nc(N)nc(N)c2n1)c1ccc(C(=O)N[C@@H](CCC(=O)O)C(=O)O)cc1`: the compound was called inactive in [4] and in test [1]. Also, the AC50 in [5] is 3.06 µM (active).

Turning to `CCCCc1oc2ccccc2c1C(=O)c1cc(I)c(OCCN(CC)CC)c(I)c1`, the AC50 was 15.7 µM (active) in test [6]; 9.13 µM (active) in test [7]; 10.8 µM (active) in test [3]; 6.48 µM (active) in [8]; 11.4 µM (active) with Adra2b (gene 24174); 0.772 µM (active) in test [9]. The AC50 in [1] was 1.67 µM (active).

Source of the values: PubChem BioAssay (EPA / NIEHS).
